Experimental data from PubChem BioAssay.
Activity calls are given as the source filed them.

Assays:
Albumin (Bos taurus) = Albumin (Bos taurus) (UniProt P02769); experiment: bovine serum albumin binders on microarray, profiling panel, artefact control for SMM control protein annotation, biochemical, small-molecule microarray, Alexa647 label, 635/667 nm fluorescence (AID 1118); details: BSA-A647 binding, fluorescence 635 nm, higher = more signal;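 also: score merges 667 nm emission intensity and signal-to-noise per printed compound spot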
[1] = small-molecule microarray binders of probe aXIP, primary screen, biochemical, NeuroSMM set, 635/667 nm fluorescence (AID 1119); details: higher = more signal, called active from +8 up or from −8 down;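 also: probe is the protein aXip251-270 applied at 1 µg/mL to compound-printed slides; binding of probe to printed compounds measured as 667 nm fluorescence plus signal to noise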
[2] = small-molecule binders of probe aNOTCH3, primary screen, biochemical, small-molecule microarray, 635/667 nm fluorescence (AID 1120); details: higher = more signal;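 also: probe is a biotin-tagged antibody raised against NOTCH3 rather than NOTCH3 protein; score merges spot fluorescence near 667 nm with spot signal to noise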
[3] = small-molecule binders of probe aNOTCH2, primary screen, biochemical, small-molecule microarray, 635/667 nm fluorescence (AID 1121); details: higher = more signal;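 also: score merges feature fluorescence read at 667 nm with its signal to noise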
[4] = biological target: Carbonic anhydrase 2 (Homo sapiens) (UniProt P00918); experiment: CAII small-molecule binders, profiling panel, biochemical, small-molecule microarray, Alexa647-labelled CAII (AID 1122); details: CAII-A647 binding fluorescence, higher = more signal
[5] = COS7 lysate on small-molecule microarray, probe aHis, 635 nm (AID 1123); details: COS7 cell lysate, fluorescence, higher = more signal;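 also: z-score combines 667nm fluorescence intensity with signal-to-noise per printed compound spot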
[6] = compound binding in COS7 lysate, probe aLAP1, primary screen, cell lysate, small-molecule microarray (AID 1124); details: probe aLAP1, fluorescence, higher = more signal;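 also: lysate comes from COS7 cells expressing LAP1 and is applied at 0.3 µg/mL; score merges spot fluorescence near 667 nm with signal-to-noise over triplicate slides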
Sam68 (KHDRBS1) = experiment: Sam68 small-molecule binders, primary screen, biochemical, small-molecule microarray, 635 nm fluorescence (AID 1125); details: small-molecule microarray binding, higher = more signal;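 also: score merges 667 nm channel intensity with signal to noise over triplicate slides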
[7] = test system: Chordin-like protein 2 (CHRDL2); experiment: CHRDL2 small-molecule binders, primary screen, biochemical, small-molecule microarray, 635 nm fluorescence (AID 1126); details: small-molecule microarray binding, fluorescence 635 nm; higher = more signal;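 also: printed compound slides probed with Chrdl2 protein at 4 µg/mL for 1 h at 4 C; score merges 667 nm emission intensity with signal to noise over three replicate slides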
[8] = biological target: Concanavalin-A (Canavalia ensiformis) (UniProt P02866); experiment: ConA small-molecule binders, primary screen, artefact control for SMM control protein annotation, biochemical, small-molecule microarray, Alexa647 label, 635 nm (AID 1127); details: ConA-A647 binding fluorescence, higher = more signal;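 also: z combines 667 nm emission intensity with signal-to-noise across three replicate slides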
[9] = anti-His antibody binders, primary screen, artefact control for SMM control protein annotation, biochemical, small-molecule microarray, 635 nm fluorescence (AID 1128); details: anti-His Alexa647 antibody binding, higher = more signal;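 also: score merges feature fluorescence with signal-to-noise for each printed compound spot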
[10] = test system: Human papillomavirus type 1a E7 protein (residues 1-88); experiment: HPV1a E7 small-molecule binders, primary screen, biochemical, small-molecule microarray, residues 1-88, 635 nm (AID 1129); details: small-molecule microarray binding, fluorescence 635 nm; higher = more signal
[11] = biological target: Focal adhesion kinase 1 (Homo sapiens) (UniProt Q05397); experiment: small-molecule microarray binders of FAK, primary screen, biochemical, 635/667 nm fluorescence, BSA, DTT (AID 1130); details: PTK2 binding, 635 nm fluorescence, higher = more signal;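 also: composite of spot emission at 667 nm and signal to noise over triplicate slides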
[12] = test system: Fibrinogen (Alexa647-labelled); experiment: fibrinogen binders on compound microarrays, profiling panel, artefact control for SMM control-protein annotation, biochemical, small-molecule microarray, 635/667 nm fluorescence (AID 1131); details: fibrinogen-A647 binding fluorescence, higher = more signal;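 also: z-score merges 667 nm fluorescence with per-spot signal-to-noise over triplicate slides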
[13] = biological target: Follistatin (Homo sapiens) (UniProt P19883); experiment: follistatin binders on small-molecule microarrays, primary screen, biochemical, small-molecule microarray, 635/667 nm fluorescence (AID 1132); details: FST binding, 635 nm fluorescence, higher = more signal
[14] = biological target: Fibroblast growth factor 2 (Homo sapiens) (UniProt P09038); experiment: FGF2 binders on small-molecule microarrays, primary screen, biochemical, small-molecule microarray, 635/667 nm fluorescence (AID 1133); details: small-molecule microarray binding, FGF2, fluorescence 635/667; higher = more signal
[15] = mitochondrial membrane potential change in A549 cells, profiling panel, cell-based, JC-1 fluorescence, basal, 24 h, 100 nL (AID 1138); details: higher = more signal;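 also: A549 lung adenocarcinoma cells under basal conditions with no added stimulus; test concentration not given here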
Lefty1 = Lefty1 binders on small-molecule microarrays, primary screen, biochemical, small-molecule microarray, 635/667 nm fluorescence (AID 1139); details: small-molecule microarray binding, fluorescence 635/667; higher = more signal
[16] = test system: wheat germ agglutinin (Triticum aestivum), Alexa647-labelled; experiment: wheat germ agglutinin binders on compound microarrays, profiling panel, artefact control for SMM control-protein annotation, biochemical, small-molecule microarray, 635/667 nm fluorescence (AID 1140); details: WGA-A647 binding, 635 nm fluorescence, higher = more signal;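 also: score merges 667 nm feature emission with signal to noise over triplicate slides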
[17] = biological target: Luciferin 4-monooxygenase (Photinus pyralis) (UniProt P08659); experiment: firefly luciferase enzyme inhibitors, primary screen, biochemical, luminescence, purified enzyme, 2006 set (AID 1141); details: SteadyGlo luminescence, 30 min, higher = more signal, called active from +8 up or from −8 down;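 also: cell-free assay with purified firefly luciferase at 100 ng per well in PBS; test concentration not given here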
Luciferin 4-monooxygenase (Photinus pyralis), sequence (P08659 whole entry, looked up): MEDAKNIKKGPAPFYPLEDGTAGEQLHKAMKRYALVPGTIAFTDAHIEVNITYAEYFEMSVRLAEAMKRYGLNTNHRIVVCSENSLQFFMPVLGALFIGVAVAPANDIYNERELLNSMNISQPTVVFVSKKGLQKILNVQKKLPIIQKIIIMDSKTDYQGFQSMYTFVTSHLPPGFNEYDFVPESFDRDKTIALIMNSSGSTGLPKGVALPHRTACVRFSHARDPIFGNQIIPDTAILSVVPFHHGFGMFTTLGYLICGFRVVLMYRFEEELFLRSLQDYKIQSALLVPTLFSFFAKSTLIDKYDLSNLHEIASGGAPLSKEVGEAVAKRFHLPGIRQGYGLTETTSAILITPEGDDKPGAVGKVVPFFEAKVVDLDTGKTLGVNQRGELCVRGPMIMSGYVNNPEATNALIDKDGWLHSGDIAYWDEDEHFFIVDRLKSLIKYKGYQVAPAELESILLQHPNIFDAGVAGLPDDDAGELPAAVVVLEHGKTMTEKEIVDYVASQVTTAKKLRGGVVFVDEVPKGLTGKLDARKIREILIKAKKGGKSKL

Focal adhesion kinase 1 (Homo sapiens), sequence (Q05397 whole entry, looked up): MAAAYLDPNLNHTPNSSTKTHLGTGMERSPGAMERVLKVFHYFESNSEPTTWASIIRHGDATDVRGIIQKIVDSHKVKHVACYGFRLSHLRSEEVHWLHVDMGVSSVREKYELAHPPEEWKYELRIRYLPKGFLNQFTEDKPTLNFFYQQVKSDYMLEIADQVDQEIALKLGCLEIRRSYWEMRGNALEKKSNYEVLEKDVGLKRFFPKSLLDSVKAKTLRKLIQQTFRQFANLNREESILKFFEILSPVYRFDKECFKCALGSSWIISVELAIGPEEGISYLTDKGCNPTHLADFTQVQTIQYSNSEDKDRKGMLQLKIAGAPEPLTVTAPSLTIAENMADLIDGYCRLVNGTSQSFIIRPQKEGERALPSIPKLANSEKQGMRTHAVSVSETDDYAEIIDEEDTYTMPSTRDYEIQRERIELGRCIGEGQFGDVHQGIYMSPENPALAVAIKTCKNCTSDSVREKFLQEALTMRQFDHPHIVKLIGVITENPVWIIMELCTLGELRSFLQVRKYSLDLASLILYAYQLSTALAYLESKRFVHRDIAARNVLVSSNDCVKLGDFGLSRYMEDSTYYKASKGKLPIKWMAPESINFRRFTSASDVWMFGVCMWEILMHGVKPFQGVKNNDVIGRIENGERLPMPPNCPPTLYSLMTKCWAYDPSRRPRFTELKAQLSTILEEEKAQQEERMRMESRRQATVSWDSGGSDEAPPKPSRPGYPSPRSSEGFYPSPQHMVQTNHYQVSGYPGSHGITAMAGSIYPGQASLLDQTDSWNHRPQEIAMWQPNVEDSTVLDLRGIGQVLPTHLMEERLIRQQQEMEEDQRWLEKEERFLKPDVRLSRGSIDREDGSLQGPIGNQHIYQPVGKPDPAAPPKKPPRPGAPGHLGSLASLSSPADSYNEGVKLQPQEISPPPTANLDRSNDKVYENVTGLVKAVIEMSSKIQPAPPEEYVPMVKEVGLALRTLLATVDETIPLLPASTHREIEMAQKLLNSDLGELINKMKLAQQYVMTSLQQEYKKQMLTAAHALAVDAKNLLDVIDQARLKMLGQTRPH
Fibroblast growth factor 2 (Homo sapiens), sequence (P09038 whole entry, looked up): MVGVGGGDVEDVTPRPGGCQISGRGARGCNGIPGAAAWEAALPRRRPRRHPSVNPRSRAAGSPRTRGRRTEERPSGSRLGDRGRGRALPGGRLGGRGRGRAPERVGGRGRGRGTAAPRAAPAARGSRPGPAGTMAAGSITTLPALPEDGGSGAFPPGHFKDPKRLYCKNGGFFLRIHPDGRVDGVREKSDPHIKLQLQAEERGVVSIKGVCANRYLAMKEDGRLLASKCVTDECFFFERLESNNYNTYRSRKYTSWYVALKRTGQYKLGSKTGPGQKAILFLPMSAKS
Follistatin (Homo sapiens), sequence (P19883 whole entry, looked up): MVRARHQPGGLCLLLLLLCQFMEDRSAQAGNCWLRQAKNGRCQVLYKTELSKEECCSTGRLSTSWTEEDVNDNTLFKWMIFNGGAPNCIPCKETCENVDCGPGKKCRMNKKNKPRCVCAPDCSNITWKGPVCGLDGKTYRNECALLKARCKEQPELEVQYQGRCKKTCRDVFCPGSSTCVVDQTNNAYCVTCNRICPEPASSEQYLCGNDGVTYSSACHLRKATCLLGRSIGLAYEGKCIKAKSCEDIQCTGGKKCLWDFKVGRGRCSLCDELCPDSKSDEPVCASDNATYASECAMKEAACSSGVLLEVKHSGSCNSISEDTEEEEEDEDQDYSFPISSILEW
Concanavalin-A (Canavalia ensiformis), sequence (P02866 whole entry, looked up): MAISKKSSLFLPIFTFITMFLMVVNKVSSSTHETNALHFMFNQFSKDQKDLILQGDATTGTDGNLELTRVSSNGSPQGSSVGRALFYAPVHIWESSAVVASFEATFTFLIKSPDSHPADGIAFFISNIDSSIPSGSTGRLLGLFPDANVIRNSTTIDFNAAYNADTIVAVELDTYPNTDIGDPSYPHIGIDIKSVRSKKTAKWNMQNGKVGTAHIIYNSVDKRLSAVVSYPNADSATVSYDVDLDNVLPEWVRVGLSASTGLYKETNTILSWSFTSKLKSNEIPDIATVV
Albumin (Bos taurus), sequence (P02769 whole entry, looked up): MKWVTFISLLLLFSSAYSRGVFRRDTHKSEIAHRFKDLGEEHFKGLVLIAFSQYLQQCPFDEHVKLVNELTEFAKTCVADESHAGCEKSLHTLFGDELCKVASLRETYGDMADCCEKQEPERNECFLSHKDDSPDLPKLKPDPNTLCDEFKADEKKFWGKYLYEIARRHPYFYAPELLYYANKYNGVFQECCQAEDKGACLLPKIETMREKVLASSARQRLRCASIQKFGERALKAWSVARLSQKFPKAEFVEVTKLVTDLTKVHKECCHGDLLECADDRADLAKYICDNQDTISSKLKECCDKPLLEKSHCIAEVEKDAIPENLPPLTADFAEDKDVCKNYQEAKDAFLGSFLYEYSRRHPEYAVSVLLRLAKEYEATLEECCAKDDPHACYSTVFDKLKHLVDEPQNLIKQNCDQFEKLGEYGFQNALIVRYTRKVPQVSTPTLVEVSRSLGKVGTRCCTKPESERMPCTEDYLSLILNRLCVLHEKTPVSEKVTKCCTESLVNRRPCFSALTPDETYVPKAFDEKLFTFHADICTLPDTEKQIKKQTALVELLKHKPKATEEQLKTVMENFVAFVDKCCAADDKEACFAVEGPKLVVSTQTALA

| SMILES | composite z-score (Albumin (Bos taurus)) | composite Z-score [1] | composite z-score [2] | composite z-score [3] | composite z-score [4] | composite z-score [5] | composite z-score [6] | composite z-score (Sam68 (KHDRBS1)) | composite z-score [7] | composite z-score [8] | composite z-score [9] | composite z-score [10] | composite z-score [11] | composite z-score [12] | composite z-score [13] | composite z-score [14] | z-score [15] | composite z-score (Lefty1) | composite z-score [16] | z-score [17] |
| --- | --- | --- | --- | --- | --- | --- | --- | --- | --- | --- | --- | --- | --- | --- | --- | --- | --- | --- | --- | --- |
| CCOC(=O)[C@H](CC(C)C)NC(=O)CCC1CC(OC(=O)NCc2cccc3ccccc23)CC2(CCCC(COC(=O)NCCc3ccccc3OC)O2)O1 (stereo not given in full) | 0.752 | 0.0898 (inactive) | -0.155 | -0.0708 | 0.211 | 0.398 | 0.251 | 1.3 | 0.566 | 1.11 | 1.02 | 1.12 | 0.0969 | 0.949 | 0.583 | 0.485 | 0.041 | 1.5 | 0.225 | 0.755 (inactive) |
| CO[C@H]1COC(=O)[C@@H]2CCCN2C(=O)[C@@H](C)COC(=O)CC=C[C@@H]1C | -0.414 | -0.275 (inactive) | -0.0647 | -0.0907 | -0.329 | -0.641 | 0.359 | 0.474 | 1.4 | 0.75 | 1.42 | -0.217 | -0.114 | 0.112 | 1.02 | 1.46 | -0.409 | 0.898 | -0.114 | 1.29 (inactive) |
| O=C1[C@H]2[C@H]3[C@H](O)[C@H](O)CC(=NO[C@@H]4O[C@H](CO)[C@@H](O)[C@H](O)[C@H]4O)[C@@H]3CC[C@H]2C(=O)N1Cc1ccccc1 | -0.0679 | 0.0769 (inactive) | 0.0744 | -0.0623 | -0.568 | -0.658 | 0.0054 | 0.64 | -0.293 | -0.664 | -0.58 | -0.623 | 0.593 | -0.247 | -0.303 | 0.16 | 0.129 | 0.289 | -0.0706 | 0.4 (inactive) |
| COC(=O)CC=C[C@H](C)[C@@H](OCc1ccccc1Br)C(C)C | -0.0311 | -0.0469 (inactive) | -0.0343 | -0.113 | -0.279 | 0.164 | 0.0326 | -0.385 | 0.382 | 0.112 | 0.219 | -0.161 | 0.0767 | -0.263 | 0.292 | -0.0207 | 1.32 | 0.646 | 0.0141 | -0.401 (inactive) |
| COc1ccc([Si](C)(C)[C@H]2[C@H](CC(=O)N3CCC[C@H]3CO)O[C@@]3(C(=O)N(Cc4cccc(N5C(=O)COc6ccccc65)c4)c4ccccc43)[C@@H]2C)cc1 | 0.34 | 0.33 (inactive) | 0.0293 | -0.0556 | 0.437 | 2.38 | 0.125 | 1.26 | 0.959 | 0.997 | 0.514 | 0.885 | 0.392 | -0.07 | 0.727 | 1.68 | 4.31 | 0.994 | -0.32 | -2.36 (inactive) |
